ELG1 genotox = inducers of genotoxicity in HEK293T ELG1-luciferase cells. AID 504466. HEK293T ELG1-luciferase reporter, luminescence, 16 h. Potency, µM (doses to about 46 µM), without a hit: at the top dose activity change, positive = activation, hits mostly activators. 330,000 compounds, 1.3% hits; further: % of control where 0% means no effect; nearly all actives have a fitted effect of over 60% in size
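ELG1-luciferase HEK293T cells, 2,000/well; compound pinned in; 16 hr, 37 °C, 5% CO2; ONE-Glo, 30 min RT; luminescence on CCD imager.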
SMN2 splice enh = SMN2 splice variant enhancement; HEK293 SMN2-luciferase splicing reporter, luminescence, 30-36 h; Potency, µM (series often up to 46.1 µM), for the others: at the top dose activity change, positive = activation, usual class: activators; 210,000 compounds, 2.8% hits; further: % of control where 0% means no effect; nearly all actives have a fitted effect of over 55% in size
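qHTS luciferase splicing reporter: luminescence rises when SMN2 exon 7 is included in transfected HEK293 cells. Compound exposure lasted 30-36 h at 37C, with 4.5 mM final sodium butyrate as control, followed by a ONE-Glo read.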
FLuc counter = counter-screen for miR-21 project: firefly luciferase inhibitors or activators; purified FLuc, Km substrates, luminescence inhibition; Potency, µM (highest dose often 57.5 µM), without a hit: at the highest dose activity change, negative = inhibition, actives largely listed as inhibitors; 360,000 compounds, 6.9% hits; AID 588342;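 further: plate controls were vehicle for no effect and reference inhibitor for full effect; nearly all actives have a fitted effect of over 55% in size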
Target sequence (P08659 whole entry, looked up): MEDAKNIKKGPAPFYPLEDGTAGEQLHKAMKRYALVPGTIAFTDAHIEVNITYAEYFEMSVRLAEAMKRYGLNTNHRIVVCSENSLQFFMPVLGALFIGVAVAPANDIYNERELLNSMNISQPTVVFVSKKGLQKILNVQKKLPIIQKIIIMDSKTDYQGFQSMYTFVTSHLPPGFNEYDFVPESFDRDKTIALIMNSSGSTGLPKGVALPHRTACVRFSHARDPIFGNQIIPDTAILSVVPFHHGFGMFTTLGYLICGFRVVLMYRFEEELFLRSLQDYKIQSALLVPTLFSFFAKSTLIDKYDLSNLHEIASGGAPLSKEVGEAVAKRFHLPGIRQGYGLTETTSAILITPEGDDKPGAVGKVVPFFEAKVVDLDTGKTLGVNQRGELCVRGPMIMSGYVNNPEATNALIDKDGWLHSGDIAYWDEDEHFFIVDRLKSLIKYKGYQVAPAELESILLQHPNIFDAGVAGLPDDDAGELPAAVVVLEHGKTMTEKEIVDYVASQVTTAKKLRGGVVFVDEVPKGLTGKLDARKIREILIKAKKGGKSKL
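Purified P. pyralis luciferase, 10 nM final, with Km-level 10 uM D-luciferin and 10 uM ATP in 50 mM Tris acetate pH 7.5, 10 mM Mg acetate, 0.01% Tween-20, 0.05% BSA; 6-point qHTS titration about 60 µM downward; luminescence read.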
Rab9 prom act = activates the Rab9 promoter. Huh7 Rab9 promoter-luciferase reporter, luminescence, 24 h. Potency, µM (top dose mostly 9.22 µM), for the others: at the highest dose activation, negative = inhibition, usual class: activators. 320,000 compounds, 2.8% hits; further: % of control where 0% means no effect; nearly all actives have a fitted effect of over 60% in size
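Luminescence from Amplite-detected luciferase (10 minutes, ambient) reports Rab9 promoter activation. Before that, stable Rab9-luciferase Huh7 cells (1500/well, reduced-serum OP-MEM I plus 10% FBS) were exposed to compound for 24 hours at 37C.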
NPC1 prom act = activates the NPC1 promoter; Huh7 NPC1 promoter luciferase reporter, 24 h; Potency, µM (doses to about 9.22 µM), inactives show at the highest dose activation, hits mostly activators; 320,000 compounds, 2.4% hits; AID 485313; further: % of control where 0% means no effect; nearly all actives have a fitted effect of over 60% in size
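Quantitative HTS used a cell-based reporter: Huh7 cells stably bearing the NPC1 promoter upstream of luciferase were treated with compounds for 24 h, and promoter activation was read as luminescence.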
* hit, by the source's call; ? = inconclusive; . = no result shown; [ ] = remark or other dose. Sampled rows, rich in hits. Any-hit rate of the full collection: about 7.5%. The call rests on the fitted dose curve; in most records, active means well fitted curve in the direction sought with a large enough effect; inconclusive means small, poorly fitted or top-dose-only effect, or another doubt; inactive means no such curve, though single readings can be large; an effect the other way counts as inactive or inconclusive. Potency means the concentration at half of the fitted maximal effect.

SMILES | ELG1 genotox | SMN2 splice enh | FLuc counter | Rab9 prom act | NPC1 prom act
Cc1ccnc(Nc2nc(-c3ccc(O)cc3)cs2)c1 | ? | . | 8.5µM* | 3.2µM* | 2.5µM*
CCc1ccc2nc(NC(=O)c3ccc(N4C(=O)CCC4=O)cc3)sc2c1 | 8% | . | 8.5µM* | 24% | 23%
NC(=O)NCC(N)C(=O)O (stereo not given) | . | 1% | . | . | .
O=C(Nc1ccnn1C1CCN(Cc2ccccc2)CC1)C1CCCC1 | 1% | . | 2% | 5% | -5%
Cc1nn2c(=O)cc(COC(=O)c3ccc(NC(=O)c4ccc(C(C)(C)C)cc4)cc3)nc2s1 | . | . | -14% | . | .
Sc1ccc2ccccc2c1CNCc1ccccc1 | . | -4%[9.22 µM] | . | . | .
CN1CCN(S(=O)(=O)c2ccc(N(C)Cc3c(F)cccc3Cl)nc2)CC1 | 2% | . | . | . | .
O=C(N/N=C/C1CCCCC1)c1ccccn1 | ? | 20% | 13µM* | -1% | -6%
O=C(N/C(=C/c1ccccc1)C(=O)N1CCCCC1)c1ccccc1 | 18µM* | . | 7.6µM* | 2.8µM* | 3.5µM*
COc1ccc(-c2c(C(F)(F)F)[nH]n3c(=O)cc(-c4ccccc4)nc23)cc1 | -8% | . | 19µM* | 2% | -2%
COc1ccc(C2C3=C(N=C4SCC(=O)N42)c2ccccc2CC3)cc1 (stereo not given) | ? | -5% | 11µM* | 23% | 29%
Cc1ccc(OCCCSc2ncccn2)cc1C | ? | 20µM* | 15µM* | ? | ?
COc1ccc(N=C(C)C2=C(O)c3ccccc3C2=O)cc1 | 2.6µM* | 5µM* | 0.95µM* | 0.45µM* | 0.71µM*
Clc1ccccc1CNc1nc2ccccc2c2nc(-c3cccnc3)nn12 | . | -2% | -6% | . | .
COc1ccc2ccccc2c1C(=O)/C=C\c1ccoc1 | 0% | -8% | 27µM* | 3% | -6%
CN(C)c1ccc(CNc2ncc(Br)cc2Br)cc1 | 11% | 17% | 19µM* | 7% | 19%
COC(=O)c1ccc(NC(=O)c2ccc3nc(C)sc3c2)cc1 | ? | . | -12% | 0.71µM* | 0.79µM*
O=C(O)c1ccc(-c2nnc(-c3ccc([N+](=O)[O-])cc3)o2)cc1 | -1% | . | -8% | 4% | -1%
CCN(CC)S(=O)(=O)c1ccc(N2CCN(C)CC2)c(NC(=O)Nc2ccc(C)cc2)c1 | 16% | . | -15% | 1% | 13%
CCN1C(=O)/C(=C2\SC(N3CCOCC3)=NC2=O)c2ccccc21 | 3% | . | 11µM* | 26% | 18%
COc1cc(C(=O)Nc2ccc(O)cc2C(=O)O)ccc1OC(C)=O | 2% | . | 12µM* | -5% | 2%
CCOC(=O)N1CCc2c(sc(NCc3ccc(OC)c(Br)c3)c2C(=O)Nc2cc(OC)ccc2OC)C1 | . | . | -7% | . | .
CCCNC(=O)Cn1nc(-c2ccc(C)c(C)c2)c2cnc3ccc(F)cc3c21 | . | . | -10% | . | .
COc1ccc(/C=C2\SC(=S)N(CCC(=O)NCCCN3CCOCC3)C2=O)cc1 | 0% | . | 17µM* | -8% | 1%
O=C(COc1ccccc1)c1cn(CC(=O)N2CCCC2)c2ccccc12 | 1% | -8% | 21µM* | -2% | -1%
SMILES | ELG1 genotox | SMN2 splice enh | FLuc counter | Rab9 prom act | NPC1 prom act
O=c1c2c3c(sc2nc2n1CCCCC2)CCC3 | ? | 0% | -15% | 27% | 15%
CC1=[N+](CC(=O)c2ccccc2)CCn2cccc21 | ? | . | 0% | 3.5µM* | ?
CC(C)NC(=O)COc1ccc(S(=O)(=O)N(C)Cc2ccccc2)cc1 | -3% | . | -5% | -2% | -2%
COc1ccc(Cl)cc1Nc1nc(-c2cccnc2)cs1 | 0% | . | ? | -3% | 1%
O=C(Nc1cccnc1)c1ccccc1O | 18% | -15% | 15µM* | 0% | 13%
C[C@@H]1C[C@H](C)CN(S(=O)(=O)c2cc(Cl)c(Oc3ccc([N+](=O)[O-])cc3Cl)c(Cl)c2)C1 | . | 3%[9.22 µM] | . | . | .
CCOc1ccc(N=Cc2c(O)c3ccccc3oc2=O)cc1 | 9% | -6% | 0.85µM* | -1% | -1%
O=C(Oc1ccc(F)cc1)c1ccc2c(=O)n3c(nc2c1)CCC3 | 0% | . | 12µM* | -2% | 1%
CC1Cc2ccccc2N1C(=O)CSC1=NCCS1 (stereo not given) | 0% | -3% | ? | -1% | 4%
CCCc1nn2c(C)c(-c3ccccc3)nc2s1 | . | 26% | 1.5µM* | . | .
CCCOc1ccc(N2C(=O)CC(N3CCN(CCN=CC4C(=O)CC(C)(C)CC4=O)CC3)C2=O)cc1 (stereo not given) | 7% | -10% | -5% | -2% | -7%
COC(=O)c1ccc(NC(=O)c2ccc(F)cc2)o1 | 0% | -27% | ? | -6% | -3%
Nc1ccc2oc(-c3ccccc3Cl)nc2c1 | 3.7µM* | 2.8µM* | 1.3µM* | 0.45µM* | ?
COc1cccc(NC(=O)Cn2c(=O)n(CCCCC(=O)NCc3ccccc3Cl)c(=O)c3ccccc32)c1 | . | 4% | 1% | . | .
CCn1c(C)nc2cc(C(=O)N/N=C(\C)c3ccccc3O)ccc21 | 5% | ? | 13µM* | ? | ?
CCN1CCN(Cc2ccc(NC(=O)Nc3cccs3)cc2)CC1 | ? | ? | 4.8µM* | 4µM* | 1µM*
C(/C=C/c1ccccc1)=N/N1CCN(c2ccccc2)CC1 | ? | ? | -14% | ? | ?
CCOC(=O)c1c(C)[nH]c(C(=O)COC(=O)CNC(=O)c2ccccc2Cl)c1C | ? | . | 11µM* | ? | 25%
Cc1ccccc1OCC(=O)Nc1ccccc1OCc1cc(=O)n2ccccc2n1 | . | . | 11µM* | . | .
COc1ccccc1NC(=O)Nc1ccc(Br)cn1 | 4% | 5% | 2% | 17% | 8%
COc1cccc(NC(=O)Nc2ccc3nsnc3c2)c1 | 0% | 13µM* | 7.6µM* | 2.8µM* | ?
O=C(N=Nc1ccc(NOC(=O)c2ccccc2Br)cc1)c1ccccc1O | 3% | -29% | 8.5µM* | ? | ?
Cc1[nH]n(C(N)=S)c(=O)c1N=Nc1ccc(S(=O)(=O)N2CCCCCC2)cc1 | 4% | -20% | 5.4µM* | 3% | 7%
CC(C)CN1CCC(=O)N(CCSc2ccc(Br)cc2)CC1 | 0% | . | -5% | -3% | -2%
O=[N+]([O-])c1ccc(Sc2ncc3ccccn23)nc1 | -6% | . | 2% | -1% | -2%
CCN(CC)C(=O)Nc1cnc2ccccc2c1 | 7% | -4% | ? | ? | 10%
